Experimental data as given in article PMC7862700, “An all-to-all approach to the identification of sequence-specific readers for epigenetic DNA modifications on cytosine”.

Columns and labels:
Assay in all cases: DAPPL (digital affinity profiling via proximity ligation, sequencing); 10 mM Tris-HCl pH 7.5, 50 mM NaCl, 1 mM DTT, 4% glycerol, room temperature, 30 min; GST-TFs on glutathione beads, 16-mer random dsDNA library, 0.1% formaldehyde crosslink after washing; high values mean tight binding
Conditions in all cases: protein: recombinant; tags: N-terminal GST; dsDNA, one strand shown
[1] = target: T1, ELK1 (Homo sapiens, UniProt P19419 1-428)
T1 sequence: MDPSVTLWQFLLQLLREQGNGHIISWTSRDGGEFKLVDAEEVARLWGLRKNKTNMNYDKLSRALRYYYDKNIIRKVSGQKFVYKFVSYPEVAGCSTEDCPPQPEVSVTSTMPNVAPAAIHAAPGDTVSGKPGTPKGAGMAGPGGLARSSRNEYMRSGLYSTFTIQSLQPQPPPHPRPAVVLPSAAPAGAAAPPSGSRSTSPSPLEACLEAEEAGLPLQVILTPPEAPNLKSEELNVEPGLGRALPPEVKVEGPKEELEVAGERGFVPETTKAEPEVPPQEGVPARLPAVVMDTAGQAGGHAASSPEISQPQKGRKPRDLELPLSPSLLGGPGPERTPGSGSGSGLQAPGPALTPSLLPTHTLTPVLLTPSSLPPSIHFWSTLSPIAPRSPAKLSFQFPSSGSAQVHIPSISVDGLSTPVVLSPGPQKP
In short: (§1)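 A tag-only sample was pooled with DNA-barcoded human transcription factors that had been expressed in yeast as GST fusions and captured on glutathione beads. The pools were incubated for 30 min at room temperature with 200 nmole of a random double-stranded 16-mer DNA library in Tris/NaCl/DTT/glycerol buffer, then washed, crosslinked with 0.1% formaldehyde, proximity-ligated (BsaI/T4 ligase, 1 h, 37 °C), PCR-amplified and sequenced on an Illumina NextSeq500. Binding signal is each hexamer's read frequency for a factor divided by its frequency for the tag-only sample.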

[2] = target: T2, GABPA (Homo sapiens, UniProt Q06546 1-454)
T2 sequence: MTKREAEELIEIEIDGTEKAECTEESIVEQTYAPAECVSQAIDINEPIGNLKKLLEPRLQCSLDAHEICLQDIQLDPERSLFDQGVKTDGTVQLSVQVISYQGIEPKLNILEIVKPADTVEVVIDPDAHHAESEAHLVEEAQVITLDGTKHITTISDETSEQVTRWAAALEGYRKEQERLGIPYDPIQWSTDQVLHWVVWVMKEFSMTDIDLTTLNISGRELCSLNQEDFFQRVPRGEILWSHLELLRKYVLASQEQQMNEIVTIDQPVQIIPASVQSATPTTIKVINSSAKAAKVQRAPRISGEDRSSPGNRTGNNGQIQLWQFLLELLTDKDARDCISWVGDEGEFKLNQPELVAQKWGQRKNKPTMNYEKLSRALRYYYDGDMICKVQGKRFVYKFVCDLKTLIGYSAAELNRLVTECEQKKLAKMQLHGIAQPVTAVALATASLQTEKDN
In short: as §1

[3] = target: T3, ERG (Homo sapiens, UniProt P11308 1-479)
T3 sequence: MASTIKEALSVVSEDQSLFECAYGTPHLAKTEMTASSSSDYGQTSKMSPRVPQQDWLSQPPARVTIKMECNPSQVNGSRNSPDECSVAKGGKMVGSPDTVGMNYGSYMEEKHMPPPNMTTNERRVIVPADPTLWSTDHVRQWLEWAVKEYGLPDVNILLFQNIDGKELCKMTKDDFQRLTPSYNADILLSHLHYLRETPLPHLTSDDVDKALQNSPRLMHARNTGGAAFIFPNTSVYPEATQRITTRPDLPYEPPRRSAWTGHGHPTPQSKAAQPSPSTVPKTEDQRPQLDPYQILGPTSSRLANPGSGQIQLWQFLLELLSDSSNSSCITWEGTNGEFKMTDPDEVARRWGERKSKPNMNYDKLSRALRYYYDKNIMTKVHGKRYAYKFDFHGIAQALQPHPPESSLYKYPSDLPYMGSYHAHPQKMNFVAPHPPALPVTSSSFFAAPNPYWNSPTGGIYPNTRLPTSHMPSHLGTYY
In short: as §1

[4] = target: ELF1 (Homo sapiens, UniProt P32519 1-619)
Chain of ELF1 (P32519 whole entry): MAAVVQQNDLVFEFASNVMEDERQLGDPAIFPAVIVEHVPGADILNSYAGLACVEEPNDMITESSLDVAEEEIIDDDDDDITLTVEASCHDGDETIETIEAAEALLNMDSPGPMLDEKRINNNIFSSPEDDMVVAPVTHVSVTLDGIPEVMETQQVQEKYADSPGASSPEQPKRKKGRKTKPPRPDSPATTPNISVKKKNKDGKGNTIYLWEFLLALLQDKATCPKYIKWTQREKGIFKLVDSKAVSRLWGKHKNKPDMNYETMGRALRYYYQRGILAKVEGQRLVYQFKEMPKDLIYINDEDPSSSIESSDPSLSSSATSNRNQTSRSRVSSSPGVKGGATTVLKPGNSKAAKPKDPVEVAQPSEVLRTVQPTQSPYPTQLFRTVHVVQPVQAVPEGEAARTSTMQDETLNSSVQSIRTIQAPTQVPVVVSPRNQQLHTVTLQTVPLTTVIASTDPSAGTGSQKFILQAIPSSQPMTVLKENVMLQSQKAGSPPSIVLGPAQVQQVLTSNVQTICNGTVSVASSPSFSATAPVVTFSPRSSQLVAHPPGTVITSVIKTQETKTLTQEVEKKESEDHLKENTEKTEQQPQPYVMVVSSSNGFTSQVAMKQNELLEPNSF
In short: as §1

[5] = target: T4, EHF (Homo sapiens, UniProt Q9NZC4 1-300)
T4 sequence: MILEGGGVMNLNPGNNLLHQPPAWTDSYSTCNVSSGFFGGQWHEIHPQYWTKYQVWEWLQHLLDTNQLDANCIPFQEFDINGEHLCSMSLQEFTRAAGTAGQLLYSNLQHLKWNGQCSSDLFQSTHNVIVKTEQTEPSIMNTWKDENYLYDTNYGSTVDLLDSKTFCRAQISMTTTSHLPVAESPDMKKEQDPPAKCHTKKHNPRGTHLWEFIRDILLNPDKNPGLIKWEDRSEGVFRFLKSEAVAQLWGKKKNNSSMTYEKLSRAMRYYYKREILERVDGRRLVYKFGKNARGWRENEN
In short: as §1

[6] = target: T5, FEV (Homo sapiens, UniProt Q99581 1-238)
T5 sequence: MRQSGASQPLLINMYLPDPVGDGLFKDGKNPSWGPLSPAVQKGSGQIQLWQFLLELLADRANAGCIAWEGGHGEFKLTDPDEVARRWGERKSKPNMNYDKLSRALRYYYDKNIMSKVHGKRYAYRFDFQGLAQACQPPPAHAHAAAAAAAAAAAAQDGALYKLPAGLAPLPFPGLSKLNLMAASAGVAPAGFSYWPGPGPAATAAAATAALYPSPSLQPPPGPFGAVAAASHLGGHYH
In short: as §1

[7] = target: ETV5 (Homo sapiens, UniProt P41161 1-510)
Chain of ETV5 (P41161 whole entry): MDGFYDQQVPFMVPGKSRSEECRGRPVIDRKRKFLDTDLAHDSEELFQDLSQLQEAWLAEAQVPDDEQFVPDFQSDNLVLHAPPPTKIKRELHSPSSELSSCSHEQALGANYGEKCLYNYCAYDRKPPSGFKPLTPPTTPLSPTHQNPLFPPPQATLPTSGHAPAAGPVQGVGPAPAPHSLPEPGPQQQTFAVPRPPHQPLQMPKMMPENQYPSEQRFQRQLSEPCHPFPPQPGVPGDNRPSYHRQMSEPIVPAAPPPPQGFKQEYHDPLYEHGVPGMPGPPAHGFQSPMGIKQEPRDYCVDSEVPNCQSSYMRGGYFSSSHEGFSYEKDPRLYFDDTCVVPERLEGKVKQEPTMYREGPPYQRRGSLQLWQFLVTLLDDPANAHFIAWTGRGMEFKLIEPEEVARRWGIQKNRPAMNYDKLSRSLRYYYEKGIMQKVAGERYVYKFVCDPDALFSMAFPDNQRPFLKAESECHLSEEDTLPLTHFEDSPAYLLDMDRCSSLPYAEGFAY
In short: as §1

[8] = target: ELF4 (Homo sapiens, UniProt Q99607 1-663)
Chain of ELF4 (Q99607 whole entry): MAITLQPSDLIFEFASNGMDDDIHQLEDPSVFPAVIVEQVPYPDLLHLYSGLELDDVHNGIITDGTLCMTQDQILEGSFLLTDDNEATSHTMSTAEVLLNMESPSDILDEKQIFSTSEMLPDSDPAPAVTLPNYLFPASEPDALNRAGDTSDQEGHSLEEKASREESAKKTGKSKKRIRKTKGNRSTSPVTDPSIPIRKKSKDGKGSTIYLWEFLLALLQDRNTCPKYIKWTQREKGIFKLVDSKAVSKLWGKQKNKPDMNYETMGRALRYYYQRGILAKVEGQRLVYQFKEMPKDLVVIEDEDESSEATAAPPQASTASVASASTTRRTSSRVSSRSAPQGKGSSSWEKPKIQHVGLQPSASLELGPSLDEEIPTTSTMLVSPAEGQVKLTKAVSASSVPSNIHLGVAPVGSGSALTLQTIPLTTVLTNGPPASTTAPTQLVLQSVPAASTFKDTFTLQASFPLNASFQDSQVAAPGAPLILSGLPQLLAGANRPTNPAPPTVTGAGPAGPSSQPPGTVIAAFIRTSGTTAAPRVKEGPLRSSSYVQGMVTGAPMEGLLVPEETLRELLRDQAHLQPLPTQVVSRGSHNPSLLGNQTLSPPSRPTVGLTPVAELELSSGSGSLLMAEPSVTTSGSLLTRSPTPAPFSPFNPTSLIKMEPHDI
In short: as §1

[9] = target: T6, ELK4 (Homo sapiens, UniProt P28324-2 1-405)
T6 sequence: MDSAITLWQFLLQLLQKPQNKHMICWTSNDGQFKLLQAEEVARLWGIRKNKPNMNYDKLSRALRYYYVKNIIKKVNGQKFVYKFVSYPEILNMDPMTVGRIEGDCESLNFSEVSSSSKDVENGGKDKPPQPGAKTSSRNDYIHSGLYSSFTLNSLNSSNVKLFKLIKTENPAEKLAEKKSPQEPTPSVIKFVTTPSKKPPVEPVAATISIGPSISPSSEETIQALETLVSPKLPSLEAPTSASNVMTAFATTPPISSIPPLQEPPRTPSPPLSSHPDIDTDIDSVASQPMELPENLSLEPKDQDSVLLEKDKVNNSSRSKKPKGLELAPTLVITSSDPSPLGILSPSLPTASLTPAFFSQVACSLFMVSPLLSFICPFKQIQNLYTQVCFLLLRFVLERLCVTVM
In short: as §1

[10] = target: T7, ETV2 (Homo sapiens, UniProt O00321 1-342)
T7 sequence: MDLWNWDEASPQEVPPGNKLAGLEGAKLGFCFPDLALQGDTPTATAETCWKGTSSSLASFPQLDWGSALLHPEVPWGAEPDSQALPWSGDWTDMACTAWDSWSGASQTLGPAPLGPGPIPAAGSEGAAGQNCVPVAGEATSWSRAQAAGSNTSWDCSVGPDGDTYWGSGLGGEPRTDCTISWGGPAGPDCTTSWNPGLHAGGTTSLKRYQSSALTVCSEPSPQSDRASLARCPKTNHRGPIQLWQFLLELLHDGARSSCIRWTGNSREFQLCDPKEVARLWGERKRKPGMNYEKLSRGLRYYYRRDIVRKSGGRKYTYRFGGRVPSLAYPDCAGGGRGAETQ
In short: as §1

[11] = target: T8, ELF3 (Homo sapiens, UniProt P78545 1-371)
T8 sequence: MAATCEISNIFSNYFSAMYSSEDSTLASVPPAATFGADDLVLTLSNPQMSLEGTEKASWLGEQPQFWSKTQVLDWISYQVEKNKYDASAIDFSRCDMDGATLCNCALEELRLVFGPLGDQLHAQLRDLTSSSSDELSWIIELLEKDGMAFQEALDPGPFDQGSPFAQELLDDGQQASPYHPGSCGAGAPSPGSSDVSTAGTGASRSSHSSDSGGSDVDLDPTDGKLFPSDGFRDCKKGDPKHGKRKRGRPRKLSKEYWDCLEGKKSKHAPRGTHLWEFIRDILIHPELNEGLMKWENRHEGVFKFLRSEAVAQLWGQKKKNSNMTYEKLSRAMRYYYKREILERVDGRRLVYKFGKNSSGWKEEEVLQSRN
In short: as §1

[12] = target: ETV1 (Homo sapiens, UniProt P50549 1-477)
Chain of ETV1 (P50549 whole entry): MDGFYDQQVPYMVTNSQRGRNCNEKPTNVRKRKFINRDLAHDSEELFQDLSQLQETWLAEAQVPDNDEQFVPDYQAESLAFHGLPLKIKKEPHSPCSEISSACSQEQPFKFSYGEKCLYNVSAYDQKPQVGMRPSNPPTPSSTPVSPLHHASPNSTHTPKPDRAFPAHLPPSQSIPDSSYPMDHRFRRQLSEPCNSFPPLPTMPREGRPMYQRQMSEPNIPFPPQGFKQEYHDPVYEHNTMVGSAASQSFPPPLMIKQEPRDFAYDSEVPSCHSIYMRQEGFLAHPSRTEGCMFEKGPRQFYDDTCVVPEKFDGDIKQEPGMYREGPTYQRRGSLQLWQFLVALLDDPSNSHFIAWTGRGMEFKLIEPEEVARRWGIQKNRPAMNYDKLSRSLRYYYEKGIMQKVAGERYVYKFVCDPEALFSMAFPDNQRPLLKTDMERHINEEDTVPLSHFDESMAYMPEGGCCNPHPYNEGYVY
In short: as §1

[13] = target: T9, ERF (Homo sapiens, UniProt P50548 1-548)
T9 sequence: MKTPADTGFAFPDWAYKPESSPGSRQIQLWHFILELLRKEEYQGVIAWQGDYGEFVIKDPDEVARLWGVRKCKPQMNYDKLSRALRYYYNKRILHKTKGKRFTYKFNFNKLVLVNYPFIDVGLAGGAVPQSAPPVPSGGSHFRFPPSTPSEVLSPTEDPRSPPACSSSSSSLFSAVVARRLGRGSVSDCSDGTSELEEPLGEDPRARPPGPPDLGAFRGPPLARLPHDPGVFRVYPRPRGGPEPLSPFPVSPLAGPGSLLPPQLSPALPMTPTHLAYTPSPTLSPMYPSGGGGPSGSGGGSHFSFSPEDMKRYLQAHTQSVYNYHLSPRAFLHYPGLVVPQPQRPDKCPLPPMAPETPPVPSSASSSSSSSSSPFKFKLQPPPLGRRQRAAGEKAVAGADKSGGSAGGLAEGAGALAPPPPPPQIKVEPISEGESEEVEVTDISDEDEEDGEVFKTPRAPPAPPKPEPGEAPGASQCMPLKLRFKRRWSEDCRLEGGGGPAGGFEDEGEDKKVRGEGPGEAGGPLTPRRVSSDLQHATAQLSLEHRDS
In short: as §1

[14] = target: T10, ETV3L (Homo sapiens, UniProt Q6ZN32 1-361)
T10 sequence: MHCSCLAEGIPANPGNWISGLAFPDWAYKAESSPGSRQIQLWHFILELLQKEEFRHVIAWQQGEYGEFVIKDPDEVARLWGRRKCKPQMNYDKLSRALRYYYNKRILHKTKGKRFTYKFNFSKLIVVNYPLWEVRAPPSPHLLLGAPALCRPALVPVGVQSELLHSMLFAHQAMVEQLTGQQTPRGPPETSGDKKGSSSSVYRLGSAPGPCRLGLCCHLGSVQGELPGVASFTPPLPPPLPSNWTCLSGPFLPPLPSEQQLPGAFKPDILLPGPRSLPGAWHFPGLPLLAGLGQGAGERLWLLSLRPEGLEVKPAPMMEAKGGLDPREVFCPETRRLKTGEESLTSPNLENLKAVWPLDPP
In short: as §1

[15] = target: T11, ETS2 (Homo sapiens, UniProt P15036 1-469)
T11 sequence: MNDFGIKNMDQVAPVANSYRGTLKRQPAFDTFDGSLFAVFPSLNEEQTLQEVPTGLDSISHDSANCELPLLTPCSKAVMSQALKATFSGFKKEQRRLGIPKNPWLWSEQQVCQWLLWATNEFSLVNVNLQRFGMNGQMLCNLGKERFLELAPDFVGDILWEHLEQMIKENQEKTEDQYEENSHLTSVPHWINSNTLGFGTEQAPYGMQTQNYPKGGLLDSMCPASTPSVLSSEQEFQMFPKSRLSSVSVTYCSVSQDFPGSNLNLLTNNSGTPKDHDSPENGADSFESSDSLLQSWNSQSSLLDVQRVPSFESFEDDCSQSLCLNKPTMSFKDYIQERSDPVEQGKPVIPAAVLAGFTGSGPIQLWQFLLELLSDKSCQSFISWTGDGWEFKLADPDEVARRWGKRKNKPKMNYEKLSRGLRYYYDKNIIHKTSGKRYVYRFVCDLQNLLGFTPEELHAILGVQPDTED
In short: as §1

[16] = target: T12, ETV7 (Homo sapiens, UniProt Q9Y603 1-341)
T12 sequence: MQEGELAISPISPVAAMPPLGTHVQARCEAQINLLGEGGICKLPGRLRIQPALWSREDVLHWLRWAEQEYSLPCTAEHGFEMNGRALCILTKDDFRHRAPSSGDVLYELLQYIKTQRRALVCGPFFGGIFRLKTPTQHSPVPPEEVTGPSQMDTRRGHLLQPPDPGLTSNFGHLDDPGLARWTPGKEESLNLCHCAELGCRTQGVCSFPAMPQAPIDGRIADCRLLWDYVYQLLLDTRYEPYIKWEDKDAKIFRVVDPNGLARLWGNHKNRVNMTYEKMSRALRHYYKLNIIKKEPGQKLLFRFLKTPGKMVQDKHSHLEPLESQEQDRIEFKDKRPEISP
In short: as §1

[17] = target: T13, ETV3 (Homo sapiens, UniProt P41162-2 1-143)
T13 sequence: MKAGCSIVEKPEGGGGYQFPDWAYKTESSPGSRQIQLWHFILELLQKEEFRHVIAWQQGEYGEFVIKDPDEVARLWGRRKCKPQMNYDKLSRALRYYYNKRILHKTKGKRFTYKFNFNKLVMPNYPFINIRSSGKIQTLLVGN
In short: as §1

[18] = target: ETV6 (Homo sapiens, UniProt P41212 1-452)
Chain of ETV6 (P41212 whole entry): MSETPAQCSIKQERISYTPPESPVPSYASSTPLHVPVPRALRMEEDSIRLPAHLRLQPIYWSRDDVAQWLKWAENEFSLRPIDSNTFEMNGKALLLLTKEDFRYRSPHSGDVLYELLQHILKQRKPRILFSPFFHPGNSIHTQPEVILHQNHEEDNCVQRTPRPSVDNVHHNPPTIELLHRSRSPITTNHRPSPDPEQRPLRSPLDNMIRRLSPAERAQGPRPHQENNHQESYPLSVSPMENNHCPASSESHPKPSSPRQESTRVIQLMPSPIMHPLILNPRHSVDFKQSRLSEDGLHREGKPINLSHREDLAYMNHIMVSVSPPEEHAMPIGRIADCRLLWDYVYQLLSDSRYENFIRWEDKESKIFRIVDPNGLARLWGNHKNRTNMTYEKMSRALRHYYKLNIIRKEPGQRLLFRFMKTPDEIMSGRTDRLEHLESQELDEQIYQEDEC
In short: as §1

## CACATG
[1]
  binding signal: 1.1 fold enrichment (6-mer frequency, TF over GST control)
[2]
  binding signal: 1.07 fold enrichment (6-mer frequency, TF over GST control)
[3]
  binding signal: 1.07 fold enrichment (6-mer frequency, TF over GST control)
[4]
  binding signal: 1.16 fold enrichment (6-mer frequency, TF over GST control)
[5]
  binding signal: 1.16 fold enrichment (6-mer frequency, TF over GST control)
[6]
  binding signal: 1.11 fold enrichment (6-mer frequency, TF over GST control)
[7]
  binding signal: 1.1 fold enrichment (6-mer frequency, TF over GST control)
[8]
  binding signal: 1.09 fold enrichment (6-mer frequency, TF over GST control)
[9]
  binding signal: 1.23 fold enrichment (6-mer frequency, TF over GST control)
[10]
  binding signal: 1.12 fold enrichment (6-mer frequency, TF over GST control)
[11]
  binding signal: 1.04 fold enrichment (6-mer frequency, TF over GST control)
[12]
  binding signal: 1.1 fold enrichment (6-mer frequency, TF over GST control)
[13]
  binding signal: 1.12 fold enrichment (6-mer frequency, TF over GST control)
[14]
  binding signal: 1.03 fold enrichment (6-mer frequency, TF over GST control)
[15]
  binding signal: 1.11 fold enrichment (6-mer frequency, TF over GST control)
[16]
  binding signal: 1.03 fold enrichment (6-mer frequency, TF over GST control)
[17]
  binding signal: 1.07 fold enrichment (6-mer frequency, TF over GST control)
[18]
  binding signal: 1.06 fold enrichment (6-mer frequency, TF over GST control)
